In PubChem BioAssay:
Active and inactive are the calls of the source.

molecular target: Luciferin 4-monooxygenase (Photinus pyralis) (UniProt P08659); assay: inhibition of purified Photinus pyralis luciferase – biochemical, luminescence, purified enzyme, 2006 set, primary screen (AID 1141); settings: purified firefly luciferase, SteadyGlo luminescence, 30 min; higher = more signal, called active from +8 up or from −8 down;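 also: cell-free assay with purified firefly luciferase at 100 ng per well in PBS; test concentration not given here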
Sequence (P08659 whole entry, looked up): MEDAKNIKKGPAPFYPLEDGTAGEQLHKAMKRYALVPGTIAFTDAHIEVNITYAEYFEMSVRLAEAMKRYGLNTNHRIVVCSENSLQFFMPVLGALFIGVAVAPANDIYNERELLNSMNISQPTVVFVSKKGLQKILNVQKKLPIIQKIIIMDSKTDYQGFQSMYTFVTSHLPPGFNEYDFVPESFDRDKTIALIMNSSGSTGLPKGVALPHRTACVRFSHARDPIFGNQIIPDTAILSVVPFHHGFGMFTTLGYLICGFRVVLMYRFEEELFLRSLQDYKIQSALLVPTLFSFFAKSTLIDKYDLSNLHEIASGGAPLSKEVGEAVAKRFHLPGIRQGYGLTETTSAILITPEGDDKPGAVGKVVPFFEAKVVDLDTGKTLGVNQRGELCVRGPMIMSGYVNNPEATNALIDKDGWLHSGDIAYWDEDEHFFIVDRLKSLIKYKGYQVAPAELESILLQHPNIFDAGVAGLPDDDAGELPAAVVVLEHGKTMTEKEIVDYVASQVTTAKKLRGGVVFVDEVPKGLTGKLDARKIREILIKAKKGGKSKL

| SMILES | z-score |
| --- | --- |
| CCCCCCC#C[Si](O[C@H](c1ccccc1)c1cn([C@H](CO)Cc2ccccc2)nn1)(C(C)C)C(C)C | 0.751 (inactive) |
| COC(=O)[C@@]1(Cc2ccc(F)cc2)[C@@H]2[C@@H](CC(=O)[C@H]2CC(=O)C(=O)N(C)C)CN1C(=O)c1ccccc1 | 1.28 (inactive) |
| C#CCN(CC=C(C)C)[C@H](CO)c1ccccc1 | 0.648 (inactive) |
| CCc1oc(CC[C@@H](CO)NC(=O)NCCn2cc(C3(O)CCCCC3)nn2)c(C(=O)OC)c1C(=O)OC | 0.654 (inactive) |
| C#CCN(Cc1ccccc1Br)C(/C=C/c1ccccc1)CO (stereo not drawn) | 0.0615 (inactive) |
| C#CCNC(=O)[C@H](Cc1ccccc1)NC(=O)CCC(=O)O | 0.0223 (inactive) |
| C[C@@]1([C@@H](NC(=O)c2ccccc2)c2ccc(-c3ccccc3)cc2)C[C@H]1C1CCCCC1 | 1.32 (inactive) |
| CC(C)C(=C=CC[C@@H](O)c1ccccc1OCCO)CCO | -1.91 (inactive) |
| O=C(c1ccccc1)N1Cc2ccccc2[C@@H]2OC(c3ccc(OCCCO)cc3)=N[C@]2(Cc2ccccc2)C1=O | -0.976 (inactive) |
| CC(C)C(CO)N1C(=O)[C@@H]2[C@H]3C(=O)OCC=C[C@H]3OC23C=CCN(C(C)C)C(=O)[C@@H]13 (stereo partly drawn) | 0.316 (inactive) |
| CN(C)C(=O)[C@@]1(Cc2ccccc2)N=C(c2ccc(OCCCO)cc2)O[C@H]1c1ccccc1N=[N+]=[N-] | -6.45 (inactive) |
| C=C/C=C/[C@H]1C(=C)CN([C@@H](Cc2ccccc2)C(=O)OC)[C@@H]1[C@H](O)Cc1ccccc1 | -0.494 (inactive) |
| COCCOC(=O)N1C(=O)[C@@]2(c3cc(C#CC4(O)CCCCCC4)ccc31)[C@H](c1ccc(O)cc1)N1[C@H](c3ccccc3)[C@H](c3ccccc3)OC(=O)[C@H]1[C@@H]2C(=O)Nc1nc2ccccc2s1 | -0.715 (inactive) |
| Cc1ccc(S[C@]2(C(=O)NC(C)C)CC(=O)N(Cc3ccccc3Cl)[C@@H]2c2ccc(CO)cc2I)cc1 | -0.102 (inactive) |
| COc1ccc(CCNC(=O)[C@@]2(Sc3ccc(C)cc3)CC(=O)N(C3CCCCC3)[C@@H]2c2ccc(CO)cc2I)cc1 | 0.645 (inactive) |
| COCCOC(=O)N1C(=O)[C@@]2(c3cc(C#Cc4ccc(OC)cc4)ccc31)[C@H](c1ccccc1OCCO)N1[C@H](c3ccccc3)[C@H](c3ccccc3)OC(=O)[C@H]1[C@@H]2C(=O)N1CCN(c2ncccn2)CC1 | -1.1 (inactive) |
| NC(=O)[C@@H]1[C@H]2C(=O)O[C@H](c3ccccc3)[C@H](c3ccccc3)N2[C@H](c2ccc(O)cc2)[C@@]12C(=O)Nc1ccc(C#CC3(O)CCCCCC3)cc12 | -0.869 (inactive) |
| CC(=O)N1Cc2ccccc2C[C@@]2(COC(c3ccc(OCCCO)cc3)=N2)C1=O | -2.19 (inactive) |
